Bioassay records as filed in PubChem.
ClpP mod – qHTS Assay for Activators of ClpP; purified B. subtilis ClpP, FRET peptide cleavage, 20 min; Potency, µM (series often up to 57.5 µM), without a hit: at the highest dose activity change, negative = active; actives 1.9% (n = 340,000); AID 651965, 2013; active = well fitted falling curve with a large enough effect; inconclusive = small, poorly fitted or top-dose-only effect; inactive = no such curve, though single readings can be large or run the other way; also: the source files actives as falling curves though it sought activators and does not explain the sign; nearly all actives have a fitted effect of over 65% in size
Target sequence (P80244 whole entry, looked up): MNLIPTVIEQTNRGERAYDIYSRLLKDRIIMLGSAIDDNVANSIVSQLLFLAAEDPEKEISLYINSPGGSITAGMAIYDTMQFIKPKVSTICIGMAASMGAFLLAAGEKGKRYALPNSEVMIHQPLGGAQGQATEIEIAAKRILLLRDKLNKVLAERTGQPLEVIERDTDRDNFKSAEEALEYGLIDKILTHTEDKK
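FRET quenching reversal measured ClpP activation: 10 microg/mL B. subtilis ClpP at pH 8 with the FRET-FV decapeptide, read at 430 nm after 320 nm excitation. The 20-min minus 0-min signal was scaled between DMSO/no-enzyme wells and ADEP (5.8 microM final).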
TDP1 cell noCPT – qHTS for Inhibitors of human tyrosyl-DNA phosphodiesterase 1 (TDP1): qHTS in cells in absence of CPT; DT40 Tdp1-/- hTDP1 cells, no CPT, ATP luminescence, 48 h; Potency, µM (top dose mostly 46.2 µM), inactives show at the highest dose activity change, negative = growth inhibition, actives largely listed as inhibitors; actives 15% (n = 420,000); AID 686978, 2013; also: % is scaled to controls: 0 for no effect and ±100 for the full control effect; nearly all actives have a fitted effect of over 55% in size
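Stably hTDP1-transfected Tdp1-null chicken DT40 cells were treated with library compounds minus camptothecin and grown for at least 48 hr at 37 °C, after which cellular ATP was quantified by luminescence.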
TDP1 block – inhibitors of human tyrosyl-DNA phosphodiesterase TDP1. actives 0.28% (n = 350,000). Q9NUW8. Potency, µM (series often up to 130 µM), inactives show at the highest dose activity change, negative = inhibition, usual class: inhibitors. AID 485290. recombinant TDP1, AlphaScreen DNA substrate cleavage; also: % is scaled to controls: 0 for no effect and ±100 for the full control effect; nearly all actives have a fitted effect of over 40% in size
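Signal: AlphaScreen proximity between streptavidin donor and anti-FITC acceptor beads on intact substrate. Reaction: Tdp1 1 nM, substrate 15 nM final, 5 min RT after 15 min compound preincubation.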
DT40 TDP1 CPT – growth inhibition of DT40 Tdp1-/-;hTDP1 cells with camptothecin (screen for TDP1 inhibitors). chicken DT40 Tdp1-/-;hTDP1 cells + 20 nM CPT, ATP luminescence, 48 h. Potency, µM (highest dose often 46.2 µM), without a hit: top-dose activity change, negative = growth inhibition, hits mostly inhibitors. actives 12% (n = 420,000); also: % is scaled to controls: 0 for no effect and ±100 for the full control effect; nearly all actives have a fitted effect of over 55% in size
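Chicken DT40 Tdp1-/- cells complemented with human TDP1, 400 cells/well, exposed to compounds plus 20 nM camptothecin for at least 48 h at 37 C; viability read as ATP content by CellTiter-Glo luminescence.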
Active calls of the source: *; ? = inconclusive; . = not tested or not shown; [ ] = another dose, or the depositor's remark. A selection: hits, their analogues and other compounds. The true share with any hit is near 17%. Unless noted, calls follow the shape of the dose curve; as a rule, active = well fitted curve in the direction sought with a large enough effect; inconclusive = small, poorly fitted or top-dose-only effect, or another doubt; inactive = no such curve, though single readings can be large; an effect the other way counts as inactive or inconclusive. Potency is read from the fitted curve at half-maximal effect.

SMILES	ClpP mod	TDP1 cell noCPT	TDP1 block	DT40 TDP1 CPT
CCCCNc1cc(NC(C)=O)cc2cc(OC)c(OC)cc12	?	?	3%	18µM*
CCOC(=O)c1cc(-c2ccccc2)nc2c(O)cccc12	-2%	-14%	.	-17%
CCOC(=O)c1c(C)[nH]c(CCC(=O)Nc2ccccc2OCC)c1C	1%	23µM*	5%	?
COc1ccc(-c2nc(/C=C3\C(C)=Nc4ccccc43)c(O)o2)cc1	.	12µM*	8%	6.5µM*
O=C(Nc1nnc([C@H]2C[C@H](O)[C@@H](CO)O2)s1)c1ccccc1F	-4%	-6%	.	3%
CCOc1ccc(N(CC(=O)NC2CCCC2)C(=O)CSc2nnc(COc3ccccc3)o2)cc1	1%	21µM*	1%	21µM*
COc1ccc(C(C)=O)cc1CSc1nnc(-c2ccc(Cl)cc2)n1-c1ccccc1	0%	13µM*	10%	13µM*
Cc1c(C)n(CCc2ccccc2)c2ncnc(NCCCO)c12	-6%	?	.	?
CC1CCCN(CCOCCOc2ccc(Cl)cc2Br)C1 (stereo not drawn)	1%	18µM*	4%	?
COc1cc(NS(=O)(=O)c2ccc(NC(=O)C(C)Oc3ccc(Cl)cc3Cl)cc2)nc(OC)n1 (stereo not drawn)	-2%	-3%	.	-13%
Cc1cccc(CN2CCN(C(=O)CCl)CC2)c1	2%	16µM*	0%	15µM*
CC(C)NC(=O)c1cc(C2CCCCN2S(=O)(=O)c2cccc3cccnc23)on1 (stereo not drawn)	-2%	0%	.	-5%
CCOC(=O)c1c(C)[nH]c(C)c1S(=O)(=O)N1CCN(c2cccc(C(F)(F)F)c2)CC1	-10%	?	6%	?
CCCCNC(=S)N(Cc1ccco1)Cc1cc2cc3c(cc2[nH]c1=O)OCCO3	-3%	10%	7%	7%
CCCOc1ccccc1C1C(C(=O)Nc2ccccc2)=C(C)Nc2nnnn21 (stereo not drawn)	-3%	-22%	-1%	-17%
O=C(COC(=O)C1(c2ccc(F)cc2)CCCC1)NCc1ccco1	.	-2%	0%	5%
COc1ccccc1Cc1c(-c2ccco2)nc2ccc(Br)cn12	-1%	21µM*	.	10µM*
OCCc1ccc(O)c(-n2nc3ccccc3n2)c1	.	2%	1%	2%
CCN(c1ccccc1)S(=O)(=O)c1cccc(C(=O)NCc2ccncc2)c1	.	?	4%	-25%
COc1cccc(C2C3=C(CCCC3=O)Nc3[nH]n(-c4ccccc4)c(=O)c32)c1 (stereo not drawn)	.	?	-2%	-15%
COc1ccc(CNC(=O)c2ccc3c(c2)N(Cc2cc(C)ccc2C)C(=O)CS3)cc1	0%	?	6%	?
CC(O)(c1ccc(F)c(F)c1)c1nc(-c2ccc3ccccc3c2)cs1 (stereo not drawn)	-6%	?	.	18µM*
COc1ccccc1N1CCN(C(CNS(=O)(=O)c2ccc(C)cc2)c2cccnc2)CC1 (stereo not drawn)	-1%	7.3µM*	4%	?
Cc1cccc(C)c1OCC(=O)N(Cc1ccc(Cl)cc1)CC1CCCO1 (stereo not drawn)	-1%	?	-7%	?
CCOC(=O)/C(C#N)=C/c1c(N2CCN(CC)CC2)nc2c(C)cccn2c1=O	-2%	-4%	.	-15%
SMILES	ClpP mod	TDP1 cell noCPT	TDP1 block	DT40 TDP1 CPT
O=C1NC2=C(CCc3ccccc32)C(c2ccc(Br)cc2)N1 (stereo not drawn)	28µM*	?	-4%	-28%
Nc1ccc(NC(=O)c2ccc(C(=O)Nc3ccc(N)cc3)cc2)cc1	.	-3%	79µM*	0%
CCc1ccc(O)c(CNCCNCc2cc(CC)ccc2O)c1	1%	16µM*	3%	23µM*
CN(C)S(=O)(=O)c1ccc(C(=O)Nc2nnc(-c3ccco3)o2)cc1	.	?	8%	21µM*
C[C@H]1CCCCO[C@@H](CN(C)C(=O)NC2CCCCC2)[C@@H](C)CN([C@@H](C)CO)C(=O)c2cc(NC(=O)Cc3ccccc3)ccc2O1	-12%	18µM*	.	-9%
CC1(C)CC(=O)C(C(c2cc([N+](=O)[O-])ccc2Cl)C2C(=O)CC(C)(C)CC2=O)C(=O)C1	.	5.8µM*	.	?
Cc1cccc(NC(=O)c2sc3nc(-c4ccccc4)cn3c2C)c1C	-20%	?	-2%	0.52µM*
C[C@H]1CN([C@@H](C)CO)C(=O)CCCn2cc(nn2)CO[C@@H]1CN(C)C(=O)Nc1ccc2c(c1)OCCO2	-2%	-5%	.	6%
CCCCn1nnnc1C(c1ccccc1OC(F)(F)F)N1CCN(C/C=C/c2ccccc2)CC1 (stereo not drawn)	-4%	?	.	?
CCCCCn1c(=O)[nH]c2cc(C(=O)N3CCN(Cc4ccc5c(c4)OCO5)CC3)ccc2c1=O	-5%	10µM*	4%	4.6µM*
O=C1c2ccccc2C(=O)N1CCCCc1cn(C[C@H]2CC[C@@H]([C@@H]3CC[C@H](Cn4cc(CCCCN5C(=O)c6ccccc6C5=O)nn4)O3)O2)nn1	2%	16µM*	3%	16µM*
COC(=O)Cc1cccc2c(=O)c3ccccc3oc12	.	-21%	4%	4%
COc1cc(C2C(C#N)=C(N)N(c3ccc(F)cc3)C3=C2S(=O)(=O)CC3)ccc1O (stereo not drawn)	.	?	5%	13µM*
CC(CN1CCOCC1)OC(=O)c1cccs1 (stereo not drawn)	-9%	4%	-10%	-2%
O=C(CC(=O)Nc1ccc(F)cc1)Nc1ccc(F)cc1	.	-12%	.	-9%
CCOC(=O)C1(C)CCCN1C(=O)c1ccc(C(=O)OC)cc1 (stereo not drawn)	-1%	-27%	.	-16%
Cc1ccc(C)c(N=Nc2nc3ccccc3n2C)c1	8%	3.5µM*	13%	5.8µM*
CC(C1CC1)N(Cc1ccccc1)C(=S)Nc1cccc(C(F)(F)F)c1 (stereo not drawn)	2%	?	3%	?
O=C(NCC1CCCO1)C1CCN(C2CCN(CCCC3CCCC3)CC2)CC1 (stereo not drawn)	-2%	23µM*	4%	15µM*
